Assay outcomes (PubChem BioAssay)
MBD2 DNA inh: inhibitors of MBD2 binding to methylated DNA, primary screen, biochemical, TR-FRET, DNA-binding domain, human; Methyl-CpG-binding domain protein 2 (Homo sapiens), Q9UBB5; MBD2 binding to methylated oligonucleotide; inhibition, % at 4.4 µM; 370,000 compounds, 0.31% hits; AID 686964, 2013; in the data active = inhibition above about 13%
Target sequence (Q9UBB5 whole entry, looked up, the tested form may be a part): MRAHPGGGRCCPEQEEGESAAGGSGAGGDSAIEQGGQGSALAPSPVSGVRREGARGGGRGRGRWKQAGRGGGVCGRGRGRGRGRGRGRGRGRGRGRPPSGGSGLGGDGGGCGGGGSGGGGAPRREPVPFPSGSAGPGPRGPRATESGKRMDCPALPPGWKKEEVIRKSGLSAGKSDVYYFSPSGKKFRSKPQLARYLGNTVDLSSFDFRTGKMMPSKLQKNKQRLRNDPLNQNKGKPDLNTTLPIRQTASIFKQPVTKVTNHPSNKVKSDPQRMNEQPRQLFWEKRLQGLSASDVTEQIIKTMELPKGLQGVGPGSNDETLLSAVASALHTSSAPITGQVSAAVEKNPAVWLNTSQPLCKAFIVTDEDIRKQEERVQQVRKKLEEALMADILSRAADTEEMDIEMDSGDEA
UHRF1 MBD2 ctr: UHRF1 methylated DNA binding inhibitors, primary screen, counter-screen for MBD2 inhibitor project, biochemical, TR-FRET, human UHRF1, single concentration; inhibition, % at 4.4 µM; UHRF1 binding to methylated oligo; 370,000 compounds, 0.75% hits; in the data active = inhibition above about 21%;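 also: UHRF1 SRA domain binding a hemimethylated CpG hairpin DNA probe; 0% = median of test compound wells and 100% = reference inhibitor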
LEDGF integ inh: blockers of LEDGF/p75-dependent integrase strand transfer – biochemical, TR-FRET, high throughput, primary screen; HIV-1 integrase (with human LEDGF/p75); TR-FRET IN-LEDGF/p75 DNA integration, Eu/Cy5; inhibition, % at 3.7 µM; 370,000 compounds, 0.64% hits;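 active = inhibition above the screen-wide mean plus 3 SD, cut at about 13% in these data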;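 also: signal is the Cy5 over europium emission ratio at 671 and 618 nm; 0% = plate median of compound wells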
PRMT1 FP inh: PRMT1 methyltransferase inhibitors, primary screen, biochemical, fluorescence polarization; AID 652257, 2013; Protein arginine N-methyltransferase 1 (Homo sapiens), Q99873; inhibition, % at 2.79 µM; recombinant PRMT1, activity-based probe fluorescence polarization; 370,000 compounds, 1.3% hits;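 active = inhibition above about 21% made by adding two undisclosed values, limit read from the data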
PRMT1 inh conf: PRMT1 methyltransferase inhibitors, confirmation, biochemical, fluorescence polarization, triplicate; recombinant His-PRMT1, activity-based probe fluorescence polarization; 3,300 compounds, 42% hits; AID 687036, 2013; shares compounds with PRMT1 FP inh; inhibition, % at 2.79 µM;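 active = mean inhibition across replicates above the hit cutoff derived for the earlier primary screen, cut at about 22% in these data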
UHRF1 ctr MBD2: UHRF1 methylated DNA binding inhibitors, counter-screen for MBD2 inhibitor project, biochemical, TR-FRET, human UHRF1 | shares compounds with MBD2 DNA inh | UHRF1 binding to methylated oligonucleotide | inhibition, % at 4.4 µM | 1,000 compounds, 25% hits; in the data active = inhibition above about 21%;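 also: UHRF1 SRA domain binding a labeled hemimethylated CpG hairpin DNA; 0% = vehicle only and 100% = reference inhibitor with vehicle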
MBD2 confirm: inhibitors of MBD2 binding to methylated DNA, confirmation, biochemical, TR-FRET, DNA-binding domain, human | shares compounds with MBD2 DNA inh | TR-FRET MBD2-DBD binding to methylated oligonucleotide | inhibition, % at 4.4 µM | 1,000 compounds, 26% hits
IN multimer up: HIV-1 IN multimer formation enhancers, counter-screen for LEDGF/p75 integration inhibitor project, biochemical, TR-FRET | 2,000 compounds, 17% hits | shares compounds with LEDGF integ inh | activation, % at 7.7 µM | TR-FRET HIV-1 integrase multimerization; in the data active = activation above about 8.9%
TR-FRET interf: TR-FRET optical interference artefacts, confirmation, artefact control for LEDGF/p75-dependent integration inhibitor project, biochemical, HIV-1 IN multimerization | shares compounds with LEDGF integ inh | 2,000 tested, under 10 active | AID 1053135, 2014 | TR-FRET optical interference counterscreen | inhibition, % at 7.7 µM;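 active = inhibition above the mean over all tested compounds plus 3 SD, which no compound reached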;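 also: 0% = integrase with antibodies and DMSO and 100% = antibodies without integrase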
IN-LEDGF confirm: inhibitors of HIV-1 IN-LEDGF/p75 DNA integration, confirmation, biochemical, TR-FRET; shares compounds with LEDGF integ inh; TR-FRET LEDGF/p75-dependent HIV-1 integration; inhibition, % at 3.7 µM; 2,000 compounds, 36% hits; AID 1053136, 2014
Numbers without * were called inactive; . = no result shown. Only some compounds are listed: those with a hit (about 2.5% of all), similar ones and a draw of the others. Rule as the data show it, unless noted: active = inhibition above about 14%; inactive = the rest.

SMILES	MBD2 DNA inh	UHRF1 MBD2 ctr	LEDGF integ inh	PRMT1 FP inh	PRMT1 inh conf	IN multimer up	TR-FRET interf	IN-LEDGF confirm	others
CCCCNS(=O)(=O)c1ccc2nc(-c3cccnc3)cc(C(=O)NC3CCCC3)c2c1	-5	-2	-2	-3	.	.	.	.
O=C(O)/C(=C\c1ccco1)NC(=O)c1ccc(Br)o1	1	5	9	11	.	.	.	.
CCc1ccc(NC(=O)CSc2nc(C)cs2)cc1	6	1	1	-1	.	.	.	.
O=S1(=O)CC2c3ccccc3CN2CN1C1CCCC1 (configuration not stated)	-2	2	3	1	.	.	.	.
O=C(CCCN1C(=O)/C(=C/c2ccco2)SC1=S)Nc1ccccc1C(=O)O	27*	82*	39*	55*	29*	9.7*	-36	27*	UHRF1 ctr MBD2=52*;MBD2 confirm=16*
NC(=O)c1sc2nc3c(c(-c4ccco4)c2c1N)CCC3	15*	47*	43*	47*	4	2	-9	7	UHRF1 ctr MBD2=-5;MBD2 confirm=-5
COC(=O)c1cc(Cl)cc(Cl)c1OS(=O)(=O)N(C)C	3	1	-3	-2	.	.	.	.
O=S(=O)(c1ccc(F)cc1F)N1CCN(CCO)CC1	2	-3	3	-1	.	.	.	.
O=C1CCCC(O)=C1N=Nc1ccc(C(=O)O)cc1	15*	54*	22*	6	.	37*	-188	32*	UHRF1 ctr MBD2=56*;MBD2 confirm=19*
CC(C)NC(=O)Cn1nnc(-c2ccccc2)c1COc1ccc2ccccc2c1	-3	-1	-5	2	.	.	.	.
COP(=O)(OC)OC(C(=O)c1ccccc1)c1ccc(Cl)cc1 (configuration not stated)	6	1	1	3	.	.	.	.
N#C/C(=C\c1ccc(O)c(O)c1)C(=O)c1ccc(O)c(O)c1	19*	64*	91*	35*	19	20*	-101	90*	UHRF1 ctr MBD2=67*;MBD2 confirm=29*
O=C(O)c1ccc(-n2c(-c3cc(-c4ccco4)[nH]n3)n[nH]c2=S)cc1	27*	83*	53*	49*	13	10*	-52	42*	UHRF1 ctr MBD2=73*;MBD2 confirm=23*
Cc1cc(/C=C2\SC(=O)NC2=O)c(C)n1-c1ccc(N(C)C)cc1	17*	39*	42*	6	.	2	-6	-1	UHRF1 ctr MBD2=8;MBD2 confirm=3
Cc1nc2ccc(S(=O)(=O)NCC(=O)NCc3ccc(F)cc3)cc2s1	-1	4	-6	5	.	.	.	.
CCOC(=O)C1CCCN(C(=O)c2cc(-c3ccco3)nc3ccccc23)C1 (configuration not stated)	20*	38*	25*	20	.	9	-44	48*	UHRF1 ctr MBD2=39*;MBD2 confirm=24*
CCNc1ccc(S(=O)(=O)N2CCOCC2)cc1NCC(=O)Nc1cccc(Br)c1	-6	-1	1	2	.	.	.	.
COc1ccc2nc(N3C(=O)C(O)=C(C(=O)c4ccco4)C3c3ccc(C)o3)sc2c1 (configuration not stated)	-3	0	14*	34*	14	2	-12	9
COCc1cc(N2CCN(C(=O)OC(C)(C)C)C[C@H]2C)ccc1N1CC[C@@H](O)C1	6	1	14*	66*	9	5	-18	0
